# VDR inh: Inhibitors of the vitamin D receptor (VDR): qHTS | Vitamin D3 receptor (Homo sapiens), P11473 | VDR-SRC2-3 peptide fluorescence polarization, 2 h | Potency, µM, for inactives: max response, negative = inhibition, usual class: inhibitors | 0.93% of 400,000 active | AID 504847, 2011; further: on the % scale 0 is the no-effect control and ±100 the full control effect
#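 The screen uses fluorescence polarization to detect compounds that interfere with recruitment of the SRC2-3 coactivator peptide to VDR; plates are read after 2 h at room temperature.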
# GCN5L2 inh: qHTS Assay for Inhibitors of GCN5L2. AID 504327, 2011. Histone acetyltransferase KAT2A (Homo sapiens), Q92830. 0.21% of 390,000 active. GCN5L2 HAT assay, ThioGlo1 CoA-SH fluorescence. Potency, µM (titrated, usually from 58.9 µM), inactives show at the highest dose activity change, negative = inhibition, hits mostly inhibitors; further: on the % scale 0 is the no-effect control and ±100 the full control effect
#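 Enzyme at 20nM final was mixed with library compounds for 15 min at room temperature. Peptide H3(1-25) at 75uM, acetyl-CoA at 70uM and ThioGlo1 at 50uM were then added. Plates were read immediately and after 20 min (Ex340nm/Em540nm).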
# GLS inh: qHTS for Inhibitors of Glutaminase (GLS). Glutaminase kidney isoform, mitochondrial (Homo sapiens), O94925. GLS enzymatic activity, qHTS titration. Potency, µM (doses to about 45.5 µM), without a hit: at the top dose activity change, negative = inhibition, most hits filed as inhibitors. 0.21% of 410,000 active; further: on the % scale 0 is the no-effect control and ±100 the full control effect
# Target sequence (O94925 whole entry, looked up, canonical isoform): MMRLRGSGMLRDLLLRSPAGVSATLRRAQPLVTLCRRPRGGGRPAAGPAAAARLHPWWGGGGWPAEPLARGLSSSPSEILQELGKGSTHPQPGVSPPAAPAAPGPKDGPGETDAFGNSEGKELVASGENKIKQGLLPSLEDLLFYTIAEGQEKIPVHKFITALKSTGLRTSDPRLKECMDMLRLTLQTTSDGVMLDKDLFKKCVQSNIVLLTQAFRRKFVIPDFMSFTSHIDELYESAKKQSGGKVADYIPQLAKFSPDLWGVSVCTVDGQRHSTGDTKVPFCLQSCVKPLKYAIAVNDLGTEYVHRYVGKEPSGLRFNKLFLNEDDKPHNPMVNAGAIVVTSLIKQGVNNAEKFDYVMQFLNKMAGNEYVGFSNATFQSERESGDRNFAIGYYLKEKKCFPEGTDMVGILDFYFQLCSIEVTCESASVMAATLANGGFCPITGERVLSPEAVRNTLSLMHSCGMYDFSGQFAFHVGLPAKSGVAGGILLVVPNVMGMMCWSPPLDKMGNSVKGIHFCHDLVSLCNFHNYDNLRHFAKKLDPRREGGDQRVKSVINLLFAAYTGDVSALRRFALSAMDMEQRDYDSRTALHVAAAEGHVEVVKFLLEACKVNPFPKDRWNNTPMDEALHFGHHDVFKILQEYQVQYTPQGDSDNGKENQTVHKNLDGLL
#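 hKGA in 45 mM KH2PO4 (pH 8.2), 0.02% Tween-20 with compound, then 1mM L-Glutamine (stock as added) plus glutamate oxidase/HRP/Amplex red coupling mix. Fluorescence read initially and after 30 min at RT; signal change reflects glutamate formation.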
# PLK1 PBD block: qHTS for Inhibitors of PLK1-PDB (polo-like kinase 1 - polo-box domain): Primary Screen; Serine/threonine-protein kinase PLK1 (Homo sapiens), P53350; Plk1 PBD binding of FITC phosphopeptide, fluorescence polarization; Potency, µM, without a hit: max response, negative = inhibition, actives largely listed as inhibitors; 2.8% of 360,000 active; AID 720504, 2013; further: series mostly up to about 57 µM; on the % scale 0 is the no-effect control and ±100 the full control effect; nearly all actives have a fitted effect of over 65% in size
# PKM2 activator: qHTS Assay for Activators of Human Muscle isoform 2 Pyruvate Kinase. purified PKM2, Kinase-Glo ATP luminescence, activation; response scale: 0% is enzyme alone, no compound. AID 1631, 2009. Pyruvate kinase PKM (Homo sapiens), P14618. 0.34% of 260,000 active. Potency, µM (doses to about 57.5 µM), for the others: at the highest dose activation, most hits filed as activators; further: on the % scale 0 is the no-effect control and ±100 the full control effect; nearly all actives have a fitted effect of over 55% in size
#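 Purified hPK-M2 (>95%) run at intermediate activity with 0.1 mM ADP and 0.5 mM PEP in 50 mM imidazole pH 7.2, KCl, MgCl2; 1 h room temperature. ATP formed read by Kinase-Glo luminescence; normalized to uninhibited and no-enzyme controls.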
# Mito fusion act: qHTS Assay for Small Molecule Inhibitors of Mitochondrial Division or Activators of Mitochondrial Fusion; S. cerevisiae fusion-defective mutant growth rescue, CellTiterGlo 48 h; Potency, µM (top dose mostly 46.1 µM), for inactives: top-dose growth rescue (activation), hits mostly activators; 0.23% of 320,000 active; AID 485298, 2010; further: % of control where 0% means no effect; nearly all actives have a fitted effect of over 45% in size
#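 S. cerevisiae fusion-defective temperature-sensitive mutants (e.g. fzo1-1, mgm1-5) grown 48 h at 37C in YPEG (ethanol/glycerol non-fermentable) medium with 23 nl compound per well; growth rescue read as CellTiterGlo luminescence.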
# Numbers without * were called inactive; ? = inconclusive; . = no result shown; ! = not active in a repeat; [ ] = dose if it differs, or a comment. Hits are enriched below; roughly 3.4% of the tested compounds scored in any of these assays. The call rests on the fitted dose curve; in most records, active means well fitted curve in the direction sought with a large enough effect; inconclusive means small, poorly fitted or top-dose-only effect, or another doubt; inactive means no such curve, though single readings can be large; an effect the other way counts as inactive or inconclusive. Potency means the concentration at half of the fitted maximal effect.
SMILES,VDR inh,GCN5L2 inh,GLS inh,PLK1 PBD block,PKM2 activator,Mito fusion act
Cc1nn(CC(=O)NCCc2ccc(Cl)cc2)c(=O)c2cccn12,?,-7%,11%,27µM*,.,-4%
CC(=O)OC1CCC2(C)C(=CCC3C2CCC2(C)C(C(C)=O)CCC32)C1 (stereo unspecified),.,.,0%,.,.,.
CC(=O)OCC1OC(n2cc(F)c(=O)[nH]c2=O)C(OC(C)=O)C1OC(C)=O (stereo unspecified),-6%,.,0%,-8%,.,.
O=C(c1ccccc1)N1CCN(Cc2cccc(Oc3ccccc3)c2)CC1,?,-3%,21%,24µM*,-1%,14%
CCOC(=O)/C(C#N)=C/c1cn(CCC(=O)O)nc1-c1ccccc1,-29%,-2%,-2%,30µM*,0%,-2%
Cc1cccc(C(=O)n2nc(-c3ccco3)nc2NCc2ccccc2)c1,14%,-7%,-4%,.,.,.
COc1ccccc1-c1cc(C(=O)Nc2c(C)nn(Cc3ccc(Cl)cc3)c2C)no1,-11%,-3%,-8%,.,.,.
CCOC(=O)c1sc(NCc2ccco2)c(-c2nc3ccccc3s2)c1N,0%,55%,-15%,-11%,-5%,3%
Cc1ccc(-n2ncc3c2CC(C)(C)CC3NC(=O)CCCN2CCCCC2=O)cc1 (stereo unspecified),-17%,?,4%,27µM*,.,0%
O=[N+]([O-])c1cccc(C=Nc2cccc3ccccc23)c1O,-4%,35µM*,19%,-9%,0%,-1%
CCOc1ccc(C(=O)CC(NCc2cccs2)C(=O)O)cc1 (stereo unspecified),25µM*,-4%,3%,-28%,8%,-2%
COCCNC(=S)Nc1ccc(N2CCOCC2)c(S(=O)(=O)Nc2ccccc2OC)c1,?,-10%,-2%,21µM*,.,-6%
O=C(C=Cc1cccs1)c1ccc(Cl)s1,40µM*,.,-16%,-12%,.,.
Cc1ccc(NC(=S)Nc2cccc3cnccc23)cc1,?,-7%,33%,27µM*,-11%,22%
COc1cccc(/C=C2\N=C(C3CCCCC3)OC2=O)c1OC,32µM*,-1%,-16%,-26%,1%,-2%
Cc1sc2nc(CSCC(=O)Nc3ccc(N4CCOCC4)cc3)[nH]c(=O)c2c1C,?,-12%,51%,30µM*,15%,0%
COc1ccc(Oc2ccc3c(C(F)(F)F)cc(C(F)(F)F)nc3n2)cc1,27%,-18%,-3%,-7%,-3%,0%
Cc1cc(NC(=O)CSc2ccc(-c3cccc([N+](=O)[O-])c3)nn2)no1,-13%,-1%,1%,2%,3%,6%
O=C(Nc1cccc(F)c1)/C(=C/c1ccco1)NC(=O)c1ccco1,-1%,-21%,9%,-21%,10%,1%
O=C(C=Cc1cccnc1)c1ccccc1,?,.,-1%,-9%,.,.
O=C1NC[C@H](CCCCN2CCN(CCC3CCCCC3)C(=O)C2=O)N(CC2CCCCC2)C1=O,.,.,-1%,-7%,.,.
O=C(c1ccc2ncsc2c1)N1CCN(c2ccccc2Cl)CC1,24%,3%,-7%,?,-11%,3%
CC1CCN2c3ccccc3CC3(C(=O)OC(C)(C)OC3=O)C2C1 (stereo unspecified),-18%,.,.,.,.,.
COc1ccc(NC(=O)c2ccc(COCC(F)(F)C(F)F)cc2)cc1OC,-2%,-7%,-8%,-3%,2%,0%
CC(C)CCNC(=O)c1cn(C)c2ccc(S(=O)(=O)N3CCOCC3)cc2c1=O,9%,1%,3%,.,.,.
SMILES,VDR inh,GCN5L2 inh,GLS inh,PLK1 PBD block,PKM2 activator,Mito fusion act
O=C(Cn1cnc([N+](=O)[O-])n1)c1ccc(O)c(O)c1,-5%,-11%,-6%,-5%,.,0%
CC1CCCN(S(=O)(=O)c2ccc3c(c2)CCN3C(=O)C2CCC2)C1 (stereo unspecified),7%,-2%,6%,2%,2%,-4%
O=C(CSc1nc2ccccc2o1)Nc1nc(-c2ccccc2)cs1,-8%,-5%,-10%,-14%,1%,16µM*
CCC(=O)OC1(C)C(=O)C=C2C=C(c3ccsc3)OC=C2C1=O (stereo unspecified),?,-17%,1%,27µM*,-6%,-25%
CCC(C(=O)NC(=O)NC(C)=O)c1ccccc1 (stereo unspecified),.,.,-4%,.,.,.
CCCCCCCCN1C(=O)[C@H](CC(=O)N2CCN(C(=O)OCC)CC2)C[C@@]2(C(=O)OC)CCCCC=C12,.,.,-17%,-2%,.,.
COc1ccc2[nH]c3c(c2c1)CCN1C(=O)C(CC(=O)NCc2ccc(OC)c(OC)c2)C[C@H](C(=O)N2CCOCC2)[C@@]31CCC1CCCC1 (stereo partly specified),?,-5%,29%,19µM*,.,.
FC(F)Oc1ccc(NC(=S)NNc2ccnc3cc(Cl)ccc23)cc1,35µM*,-1%,-2%,-20%,11%,2%
O=C(CCN1C(=O)/C(=C/c2cccs2)SC1=S)Nc1cccc(O)c1,-5%,-8%,20%,-16%,5µM*,-5%
Cc1nnc(NC(=O)c2cc(-c3ccco3)nc3ccccc23)s1,.,?,.,.,.,9%
Cc1cccc(C)c1OCC(=O)NCC1CCCO1 (stereo unspecified),-8%,-9%,8%,-1%,-6%,-2%
O=c1[nH]cnc2c1sc(=S)n2-c1ccccc1,?,-30%,-18%,7.5µM*,-15%,-1%
O=C(NCc1ccc(F)cc1)c1ccccc1OCc1ccccc1,-17%,-12%,1%,-7%,1%,18µM*
COc1ccc(NC(=S)NC(=O)c2ccccc2Cl)cc1,-19%,-1%,12%,27µM*,1%,.
CC1CCCCN1Cc1c(O)ccc2c(=O)c(-c3nc4ccccc4s3)coc12 (stereo unspecified),-17%,1%,28%,21µM*,-2%,15%
COC(=O)N1C(=O)[C@](Cc2ccccc2)(c2ccccc2)N1C(=O)OC,89µM*,1%,12%,15µM*,-5%,2%
COc1cc(-c2nnc(SCC(=O)N3c4ccccc4Sc4ccccc43)o2)cc(OC)c1OC,6%,-4%,4%,-3%,-26%,6%
S=C(c1ccc2c(c1)OCO2)N1CCN(c2cccc(Cl)c2)CC1,?,.,-13%,9.5µM*,.,.
COc1ccc(-n2c(=O)c(C)nc3cnc(N4CCNCC4)nc32)cc1,-21%,1%,.,.,.,.
